In PubChem BioAssay AID1347048 (National Center for Advancing Translational Sciences (NCATS), 2019):
Out of some 76,000 compounds screened, about 1,200 (1.6%) were called active. About 4% were inconclusive and are not listed. Calls follow the shape of the full dose curve. The full list was thinned out, with actives kept by preference.

The compounds below were run against Atrial natriuretic peptide receptor 1 (Homo sapiens) (UniProt P16066) (assay: Natriuretic polypeptide receptor (hNpr1) antagonism - Primary qHTS). Details: HEK293 hNpr1 GloSensor cGMP, ANP-stimulated luminescence; series mostly up to 70.6 µM; activity change, negative = inhibition: at the top concentration.
Chain of Atrial natriuretic peptide receptor 1 (Homo sapiens) (P16066 whole entry, looked up): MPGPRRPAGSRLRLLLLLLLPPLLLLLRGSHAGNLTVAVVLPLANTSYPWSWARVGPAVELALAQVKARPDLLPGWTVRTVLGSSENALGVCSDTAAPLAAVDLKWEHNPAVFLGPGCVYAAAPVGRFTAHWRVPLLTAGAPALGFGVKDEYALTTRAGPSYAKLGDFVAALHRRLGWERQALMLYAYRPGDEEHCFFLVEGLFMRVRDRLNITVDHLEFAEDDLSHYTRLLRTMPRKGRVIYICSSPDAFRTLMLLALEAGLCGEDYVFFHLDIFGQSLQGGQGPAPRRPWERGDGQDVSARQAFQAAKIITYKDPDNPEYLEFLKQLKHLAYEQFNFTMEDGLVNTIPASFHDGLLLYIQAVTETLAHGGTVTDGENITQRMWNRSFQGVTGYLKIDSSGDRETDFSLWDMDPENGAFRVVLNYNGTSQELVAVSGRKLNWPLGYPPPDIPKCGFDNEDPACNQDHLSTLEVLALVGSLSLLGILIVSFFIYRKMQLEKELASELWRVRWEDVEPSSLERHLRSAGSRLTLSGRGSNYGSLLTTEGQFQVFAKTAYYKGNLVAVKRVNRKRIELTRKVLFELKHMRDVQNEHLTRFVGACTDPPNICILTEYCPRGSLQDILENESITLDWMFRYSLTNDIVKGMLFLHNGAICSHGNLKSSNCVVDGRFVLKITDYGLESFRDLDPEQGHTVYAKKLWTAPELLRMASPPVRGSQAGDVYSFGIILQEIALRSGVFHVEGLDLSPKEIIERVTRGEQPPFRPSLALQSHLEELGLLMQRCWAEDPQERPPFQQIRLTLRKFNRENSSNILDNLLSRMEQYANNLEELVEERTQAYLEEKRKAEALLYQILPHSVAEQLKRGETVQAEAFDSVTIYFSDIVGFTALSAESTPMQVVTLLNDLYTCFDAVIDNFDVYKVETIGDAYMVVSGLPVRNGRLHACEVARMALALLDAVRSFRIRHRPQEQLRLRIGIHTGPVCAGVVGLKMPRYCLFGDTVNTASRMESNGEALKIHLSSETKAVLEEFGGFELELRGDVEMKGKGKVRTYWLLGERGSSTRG
Excerpt: Pruritus or itch, is an irritating skin sensation that creates a need to scratch, and ranges from mildly unpleasant and passing to acute and persistent sensations. […] Conventional treatments include topical anti-inflammatory agents, anti-histamines, and emollients, which are aimed at managing the itchy sensation and not the underlying disease. The treatment of pruritus remains a diagnostic and therapeutic challenge. Neurotransmission in the spinal cord from primary pruriceptors to second order neurons is a necessary step that eventually results in the sensation of itch. At this synapse, primary pruriceptors use the neuropeptide natriuretic polypeptide B (NppB) to activate its cognate receptor Natriuretic polypeptide receptor 1 (Npr1) on second order neurons. Inhibition of this step is a new potential strategy to inhibit acute and chronic itch. In order to identify small molecular compounds that can inhibit the Npr1 receptor we developed a high-throughput assay to probe inhibition of the receptor guanylate cyclase Npr1. The assay was designed taking advantage of Promega's GloSensor[TM] technology (Fan, F. et al. 2008). It involves the expression of a cyclic guanosine monophosphate (cGMP) biosensor, comprised of a firefly luciferase variant that was coupled to the cGMP binding domain of human phosphodiesterase 5A, and loading of cells with a cell-permeable luciferase substrate to monitor cGMP production by Npr1 in real time in live cells. In detail, we generated human embryonic kidney 293 cells stably expressing the human Npr1 and the cGMP GloSensor[TM] pGS-40F. Stimulating these cells with the Npr1 agonists human NppA or NppB, luciferase-induced light production could be detected in a dose-dependent manner. We also generated HEK293 cells stably expressing human Npr2 and pGS-40F and cells only expressing pGS-40F to conduct secondary counter screens. In these cells, NppC or sodium nitroprusside were used to stimulate Npr2 or soluble guanylate cyclase which is endogenously expressed in HEK293 cells, respectively. REFERENCE F. Fan, B. F. Binkowski, B. L. Butler, P. F. Stecha, M. K. Lewis, K. V. Wood, Novel genetically encoded biosensors using firefly luciferase. ACS Chem. Biol., 2008, 3: 346-351 .
PROTOCOL TABLES (as described by Inglese J, Shamu CE and Guy RK. 2007) SEQUENCE No. (e.g., 1, 2, 3, etc.); […] (e.g., Cells, Incubation, Reagent, etc.); VALUE and DESCRIPTION. GLOSENSOR PROTOCOL 1. Cells. Seed 1500 HEK293 cGMP-sensor cells expressing hNpr1 per well in 4uL into Greiner 1536-well white/solid bottom high base, tissue culture-treated plates. 2. Incubation. Incubate plated cells at 37C in 5% CO2, 95% RH overnight. 3. Reagent. Add 1uL per well GloSensor reagent from Promega (2% final concentration) or CO2 independent media vehicle control to respective columns of Greiner 1536-well plates. 4. Incubation. Incubate plated cells at room temperature for 2 h, protect from light. 5. Compounds. Library compounds and A-71915 control added at 23 nL per well, transferred by Pin Tool. 6. Incubation. Incubate plated cells for 30 min. at room temperature, protect from light. 7. Detector. GloSensor baseline pre-read luminescence measured using CCD-based camera (Viewlux). 8. Compound. Add 1uL of hNppA peptide to 0.1 nM final concentration to stimulate hNpr1 or CO2 independent media as vehicle control. 9. Incubation. Incubate treated cells at room temperature for 20 min., protect from light. 10. Detector. GloSensor post-hNppA luminescence measured using CCD-based camera (Viewlux). NOTES (numbers refer to Sequence numbers above) 1. HEK293 cells expressing hNpr1 and GIP/pGS-40F grown to 85-95% confluence (48-72 h) in T175 culture flasks (CO2 independent media supplemented with 10% FBS, 1% Pen/Strep antibiotics and 1 ug/mL puromycin). Trypsinize and harvest cells from T175 culture flasks and filter through 40 um cell strainer. Cells counted with Invitrogen Countess (30,000,000 - 50,000,000 cells/flask). […]
% is scaled to controls: 0 for no effect and ±100 for the full control effect; potency is read from the fitted curve at half-maximal effect.
Also: nearly all actives have a fitted effect of over 60% in size.

Structure (SMILES)	Potency	activity change, negative = inhibition
COc1cc2c(cc1OCc1ccncc1)NC(=O)C21CCN(Cc2ccccn2)CC1	–	-3.28% (inactive)
Cc1nc(-c2ccccc2)cc([C@H]2CN3CC[C@H]2C[C@@H]3CNC2CCOCC2)n1	–	3.49% (inactive)
CCC(CC)c1cc([C@H]2CN3CC[C@H]2C[C@@H]3CNS(=O)(=O)c2ccccc2C#N)nc(-c2ccncc2)n1	–	-24.1% [at 46.3 µM] (inactive)
COc1ccc(C(=O)N2[C@H]3CC[C@@H]2c2cnc(-c4ccccc4)nc2C3)c(OC)c1	–	-30.3% [at 46.3 µM] (inactive)
CN(Cc1ccccc1)C[C@H]1CN2CC[C@H]1C[C@@H]2CNC(=O)Nc1cccc(C#N)c1	–	4.8% (inactive)
COc1cc2c(cc1Oc1ccccc1)NC(=O)C21CCN(c2ccnc(C)n2)CC1	–	-18.9% (inactive)
CCCS(=O)(=O)NC[C@H]1C[C@@H]2CCN1C[C@@H]2c1cc(-c2ccccc2)nc(C)n1	–	1.77% (inactive)
COc1cc2c(cc1OCc1ccncc1)NC(=O)C21CCN(c2ncccn2)CC1	–	0.378% (inactive)
COc1cc2c(cc1OCc1ccncc1)NC(=O)C21CCN(c2ncc(F)cn2)CC1	20 µM (active)	–
COc1cc2c(cc1OCc1ccccc1)NC(=O)C21CCN(C(=O)C(C)C)CC1	–	-9.19% (inactive)
O=C(NCc1ccccc1)[C@H]1CN2CCC1C[C@@H]2Cn1cc(-c2ccc(F)cc2)nn1 (stereo not given in full)	–	-8.5% (inactive)
COc1cc2c(cc1Oc1cccc(N(C)C)c1)NC(=O)C21CCN(Cc2ccccn2)CC1	10 µM (active)	–
COc1cc2c(cc1OCc1ccccc1)NC(=O)C21CCN(CCC(C)C)CC1	–	-15.2% (inactive)
CCC(CC)c1cc([C@H]2CN3CC[C@H]2C[C@@H]3CNC(=O)NCc2ccccc2)nc(-c2ccncc2)n1	11.2 µM (active)	–
Cc1nc(-c2ccccc2)cc([C@H]2CN3CC[C@H]2C[C@@H]3CNC2CCN(C)CC2)n1	–	-2.27% (inactive)
